# Source: PMC7862700, “An all-to-all approach to the identification of sequence-specific readers for epigenetic DNA modifications on cytosine”
# Columns and labels:
# Assay in all cases: DAPPL (digital affinity profiling via proximity ligation, sequencing); 10 mM Tris-HCl pH 7.5, 50 mM NaCl, 1 mM DTT, 4% glycerol, room temperature, 30 min; GST-TFs on glutathione beads, 16-mer random dsDNA library, 0.1% formaldehyde crosslink after washing; high values mean tight binding
# Conditions in all cases: protein: recombinant; tags: N-terminal GST; dsDNA, one strand shown
# FEV = target: T1, FEV (Homo sapiens, UniProt Q99581 1-238)
# T1 sequence: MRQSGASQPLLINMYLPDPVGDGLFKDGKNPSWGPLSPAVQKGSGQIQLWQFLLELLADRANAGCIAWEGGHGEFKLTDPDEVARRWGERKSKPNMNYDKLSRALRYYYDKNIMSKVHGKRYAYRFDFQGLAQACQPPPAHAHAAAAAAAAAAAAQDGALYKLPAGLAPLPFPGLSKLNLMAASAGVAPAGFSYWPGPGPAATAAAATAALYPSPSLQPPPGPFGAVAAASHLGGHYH
# Method in brief: (§1)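 Yeast served to express human transcription factors as GST fusions, which were then captured on glutathione beads and labelled with DNA barcodes. Pooled with a tag-only sample, they were incubated with 200 nmole of a 16-mer random double-stranded DNA library for 30 min at room temperature in Tris/NaCl/DTT/glycerol buffer, washed, crosslinked with 0.1% formaldehyde, ligated by proximity, amplified by PCR and sequenced. Dividing each hexamer's read frequency for a factor by its frequency for the tag-only sample gives the binding signal.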
# ETV5 = ETV5 (Homo sapiens, UniProt P41161 1-510)
# ETV5, sequence (P41161 whole entry): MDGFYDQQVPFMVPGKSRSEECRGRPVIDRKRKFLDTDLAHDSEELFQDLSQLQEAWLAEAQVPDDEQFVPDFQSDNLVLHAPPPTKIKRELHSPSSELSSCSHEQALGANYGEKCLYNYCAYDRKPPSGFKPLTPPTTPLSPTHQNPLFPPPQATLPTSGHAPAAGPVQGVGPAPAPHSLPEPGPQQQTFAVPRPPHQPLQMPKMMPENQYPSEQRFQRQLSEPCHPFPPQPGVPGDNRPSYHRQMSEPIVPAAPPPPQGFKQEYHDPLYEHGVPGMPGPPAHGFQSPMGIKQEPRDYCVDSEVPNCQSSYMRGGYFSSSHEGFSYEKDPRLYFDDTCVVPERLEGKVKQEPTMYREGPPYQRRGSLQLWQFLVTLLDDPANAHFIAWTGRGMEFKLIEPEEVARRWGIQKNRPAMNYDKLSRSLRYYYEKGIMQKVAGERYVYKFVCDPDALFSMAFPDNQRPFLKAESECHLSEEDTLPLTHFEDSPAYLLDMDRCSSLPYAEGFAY
# Method in brief: as §1
# SPIC = target: T2, SPIC (Homo sapiens, UniProt Q8N5J4 1-248)
# T2 sequence: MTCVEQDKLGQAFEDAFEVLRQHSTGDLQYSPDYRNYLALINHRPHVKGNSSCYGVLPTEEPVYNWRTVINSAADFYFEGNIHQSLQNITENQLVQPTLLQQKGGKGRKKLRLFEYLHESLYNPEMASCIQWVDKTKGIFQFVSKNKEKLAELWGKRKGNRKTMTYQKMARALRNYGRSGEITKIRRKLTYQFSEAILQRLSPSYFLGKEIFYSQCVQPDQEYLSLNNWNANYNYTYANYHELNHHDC
# Method in brief: as §1
# ELF4 = ELF4 (Homo sapiens, UniProt Q99607 1-663)
# ELF4, sequence (Q99607 whole entry): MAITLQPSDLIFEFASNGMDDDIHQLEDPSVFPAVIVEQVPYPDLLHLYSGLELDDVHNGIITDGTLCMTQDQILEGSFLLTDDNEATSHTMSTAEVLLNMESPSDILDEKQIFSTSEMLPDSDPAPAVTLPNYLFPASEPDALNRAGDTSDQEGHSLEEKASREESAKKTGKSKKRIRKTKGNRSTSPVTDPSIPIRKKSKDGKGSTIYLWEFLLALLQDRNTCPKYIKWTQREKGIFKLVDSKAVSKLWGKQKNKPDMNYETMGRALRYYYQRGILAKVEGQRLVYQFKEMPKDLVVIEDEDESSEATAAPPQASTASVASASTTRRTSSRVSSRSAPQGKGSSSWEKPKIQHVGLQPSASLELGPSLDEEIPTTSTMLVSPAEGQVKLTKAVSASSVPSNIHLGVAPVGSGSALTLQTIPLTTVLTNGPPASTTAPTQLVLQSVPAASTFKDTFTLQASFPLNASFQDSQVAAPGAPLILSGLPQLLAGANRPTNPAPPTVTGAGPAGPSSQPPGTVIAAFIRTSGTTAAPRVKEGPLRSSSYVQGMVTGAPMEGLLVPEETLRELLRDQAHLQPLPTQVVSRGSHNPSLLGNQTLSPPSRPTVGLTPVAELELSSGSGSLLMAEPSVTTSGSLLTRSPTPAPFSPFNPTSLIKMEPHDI
# Method in brief: as §1
# ELK4 = target: T3, ELK4 (Homo sapiens, UniProt P28324-2 1-405)
# T3 sequence: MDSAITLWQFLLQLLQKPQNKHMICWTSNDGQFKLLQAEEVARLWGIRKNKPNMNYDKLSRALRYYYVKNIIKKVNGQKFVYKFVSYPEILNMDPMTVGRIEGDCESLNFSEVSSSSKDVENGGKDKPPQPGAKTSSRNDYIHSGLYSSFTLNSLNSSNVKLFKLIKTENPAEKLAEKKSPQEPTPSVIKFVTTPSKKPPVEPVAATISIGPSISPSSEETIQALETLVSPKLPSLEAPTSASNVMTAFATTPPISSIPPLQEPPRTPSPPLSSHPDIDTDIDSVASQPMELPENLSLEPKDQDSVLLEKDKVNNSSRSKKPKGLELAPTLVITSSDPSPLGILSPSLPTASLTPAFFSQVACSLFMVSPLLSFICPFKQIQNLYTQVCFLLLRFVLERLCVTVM
# Method in brief: as §1
# ETV2 = target: T4, ETV2 (Homo sapiens, UniProt O00321 1-342)
# T4 sequence: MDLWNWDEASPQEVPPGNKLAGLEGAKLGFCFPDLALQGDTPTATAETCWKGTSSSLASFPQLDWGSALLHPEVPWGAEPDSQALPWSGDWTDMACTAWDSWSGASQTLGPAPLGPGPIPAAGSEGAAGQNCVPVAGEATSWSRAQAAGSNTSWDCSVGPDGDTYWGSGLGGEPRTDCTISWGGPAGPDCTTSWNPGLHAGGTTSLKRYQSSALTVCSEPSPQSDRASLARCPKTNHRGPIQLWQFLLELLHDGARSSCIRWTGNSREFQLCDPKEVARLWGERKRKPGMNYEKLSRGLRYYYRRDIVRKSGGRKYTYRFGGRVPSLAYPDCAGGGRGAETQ
# Method in brief: as §1
# ELF3 = target: T5, ELF3 (Homo sapiens, UniProt P78545 1-371)
# T5 sequence: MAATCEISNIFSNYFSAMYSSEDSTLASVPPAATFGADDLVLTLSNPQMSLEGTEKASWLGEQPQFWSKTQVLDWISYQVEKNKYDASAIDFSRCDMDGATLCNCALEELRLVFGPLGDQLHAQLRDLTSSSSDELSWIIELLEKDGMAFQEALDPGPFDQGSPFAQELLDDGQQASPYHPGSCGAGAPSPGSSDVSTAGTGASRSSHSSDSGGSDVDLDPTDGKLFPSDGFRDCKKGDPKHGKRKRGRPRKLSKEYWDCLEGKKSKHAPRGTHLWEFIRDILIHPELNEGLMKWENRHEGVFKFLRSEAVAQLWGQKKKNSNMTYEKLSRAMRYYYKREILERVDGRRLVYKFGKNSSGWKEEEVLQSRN
# Method in brief: as §1
# ETV1 = ETV1 (Homo sapiens, UniProt P50549 1-477)
# ETV1, sequence (P50549 whole entry): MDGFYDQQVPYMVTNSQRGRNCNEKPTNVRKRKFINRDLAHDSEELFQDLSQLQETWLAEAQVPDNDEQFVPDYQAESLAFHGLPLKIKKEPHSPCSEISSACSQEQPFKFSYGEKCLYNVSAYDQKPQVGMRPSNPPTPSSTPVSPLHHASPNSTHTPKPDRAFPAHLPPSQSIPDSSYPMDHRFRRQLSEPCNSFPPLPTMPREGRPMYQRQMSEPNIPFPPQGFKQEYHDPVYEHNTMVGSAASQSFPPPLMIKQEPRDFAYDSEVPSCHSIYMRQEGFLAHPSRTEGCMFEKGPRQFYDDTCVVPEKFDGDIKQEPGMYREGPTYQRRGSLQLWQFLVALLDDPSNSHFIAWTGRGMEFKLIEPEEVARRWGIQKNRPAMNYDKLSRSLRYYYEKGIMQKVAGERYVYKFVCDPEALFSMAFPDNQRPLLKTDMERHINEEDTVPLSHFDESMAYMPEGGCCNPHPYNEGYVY
# Method in brief: as §1
# ERF = target: T6, ERF (Homo sapiens, UniProt P50548 1-548)
# T6 sequence: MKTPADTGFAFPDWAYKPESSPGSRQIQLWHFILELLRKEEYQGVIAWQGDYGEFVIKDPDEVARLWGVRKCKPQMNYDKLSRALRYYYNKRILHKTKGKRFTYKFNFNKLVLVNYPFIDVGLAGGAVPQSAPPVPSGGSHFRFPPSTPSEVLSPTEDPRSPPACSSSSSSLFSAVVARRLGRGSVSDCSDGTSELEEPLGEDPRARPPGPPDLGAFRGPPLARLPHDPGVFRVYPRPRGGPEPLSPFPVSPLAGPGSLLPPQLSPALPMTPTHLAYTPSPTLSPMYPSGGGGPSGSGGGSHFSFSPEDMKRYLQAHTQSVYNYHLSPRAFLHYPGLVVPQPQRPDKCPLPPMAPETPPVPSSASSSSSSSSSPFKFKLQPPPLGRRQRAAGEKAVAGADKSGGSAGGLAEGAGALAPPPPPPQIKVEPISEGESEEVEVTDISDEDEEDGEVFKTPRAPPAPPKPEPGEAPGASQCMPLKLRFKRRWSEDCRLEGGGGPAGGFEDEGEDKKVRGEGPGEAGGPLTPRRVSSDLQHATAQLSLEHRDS
# Method in brief: as §1
# ETV3L = target: T7, ETV3L (Homo sapiens, UniProt Q6ZN32 1-361)
# T7 sequence: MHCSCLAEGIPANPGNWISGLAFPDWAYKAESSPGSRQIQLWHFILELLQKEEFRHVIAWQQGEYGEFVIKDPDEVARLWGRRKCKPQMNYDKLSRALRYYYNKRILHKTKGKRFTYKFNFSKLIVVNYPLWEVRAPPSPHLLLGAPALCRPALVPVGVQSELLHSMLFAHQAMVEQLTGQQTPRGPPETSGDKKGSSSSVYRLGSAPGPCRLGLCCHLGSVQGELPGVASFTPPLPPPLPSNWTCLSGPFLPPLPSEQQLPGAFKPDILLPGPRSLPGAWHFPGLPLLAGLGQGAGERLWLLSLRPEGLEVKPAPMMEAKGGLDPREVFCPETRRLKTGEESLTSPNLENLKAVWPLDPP
# Method in brief: as §1
# ETS2 = target: T8, ETS2 (Homo sapiens, UniProt P15036 1-469)
# T8 sequence: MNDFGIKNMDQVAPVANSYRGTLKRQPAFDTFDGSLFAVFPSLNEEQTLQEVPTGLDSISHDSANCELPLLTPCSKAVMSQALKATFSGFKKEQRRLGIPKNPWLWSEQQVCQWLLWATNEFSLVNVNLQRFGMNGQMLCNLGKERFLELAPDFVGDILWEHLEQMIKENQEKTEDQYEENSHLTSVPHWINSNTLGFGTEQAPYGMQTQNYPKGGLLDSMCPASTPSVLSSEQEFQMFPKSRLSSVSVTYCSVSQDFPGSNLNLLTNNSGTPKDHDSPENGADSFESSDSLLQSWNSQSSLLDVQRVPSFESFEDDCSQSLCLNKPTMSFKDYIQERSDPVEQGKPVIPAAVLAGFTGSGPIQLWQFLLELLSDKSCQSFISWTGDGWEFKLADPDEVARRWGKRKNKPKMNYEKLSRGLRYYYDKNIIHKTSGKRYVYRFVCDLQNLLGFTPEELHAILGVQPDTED
# Method in brief: as §1
# SPDEF = target: T9, SPDEF (Homo sapiens, UniProt O95238 1-335)
# T9 sequence: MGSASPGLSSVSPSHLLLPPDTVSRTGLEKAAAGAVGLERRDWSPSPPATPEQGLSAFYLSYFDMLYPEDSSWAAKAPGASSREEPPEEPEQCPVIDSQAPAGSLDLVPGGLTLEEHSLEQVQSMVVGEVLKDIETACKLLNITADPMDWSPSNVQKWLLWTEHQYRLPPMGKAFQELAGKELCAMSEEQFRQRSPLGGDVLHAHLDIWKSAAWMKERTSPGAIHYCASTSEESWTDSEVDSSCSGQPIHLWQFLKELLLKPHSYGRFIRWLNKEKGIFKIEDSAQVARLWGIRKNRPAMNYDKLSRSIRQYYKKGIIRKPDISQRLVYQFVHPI
# Method in brief: as §1
# ETV7 = target: T10, ETV7 (Homo sapiens, UniProt Q9Y603 1-341)
# T10 sequence: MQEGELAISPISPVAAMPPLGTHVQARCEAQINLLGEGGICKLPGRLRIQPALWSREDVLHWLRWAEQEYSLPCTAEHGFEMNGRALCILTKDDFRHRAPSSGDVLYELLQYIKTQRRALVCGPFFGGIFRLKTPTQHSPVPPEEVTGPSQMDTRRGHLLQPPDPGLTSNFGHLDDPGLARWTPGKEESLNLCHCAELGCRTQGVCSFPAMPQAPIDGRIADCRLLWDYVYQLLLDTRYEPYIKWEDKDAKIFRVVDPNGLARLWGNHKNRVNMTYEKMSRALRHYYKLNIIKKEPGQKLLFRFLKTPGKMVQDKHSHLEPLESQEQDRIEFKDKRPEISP
# Method in brief: as §1
# ELF5 = target: T11, ELF5 (Homo sapiens, UniProt Q9UKW6-2 1-255)
# T11 sequence: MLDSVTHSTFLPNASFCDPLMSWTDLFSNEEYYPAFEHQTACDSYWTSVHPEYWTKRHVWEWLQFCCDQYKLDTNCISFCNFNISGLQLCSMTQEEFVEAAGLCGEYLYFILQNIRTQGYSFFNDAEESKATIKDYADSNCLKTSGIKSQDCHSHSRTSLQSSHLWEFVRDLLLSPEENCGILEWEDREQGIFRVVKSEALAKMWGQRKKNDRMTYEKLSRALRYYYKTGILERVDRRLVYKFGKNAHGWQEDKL
# Method in brief: as §1
# ETV3 = target: T12, ETV3 (Homo sapiens, UniProt P41162-2 1-143)
# T12 sequence: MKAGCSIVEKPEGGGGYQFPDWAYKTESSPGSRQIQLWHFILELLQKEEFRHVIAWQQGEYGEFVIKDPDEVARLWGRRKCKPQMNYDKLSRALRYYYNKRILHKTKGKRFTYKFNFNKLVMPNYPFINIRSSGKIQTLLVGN
# Method in brief: as §1
# ETV6 = ETV6 (Homo sapiens, UniProt P41212 1-452)
# ETV6, sequence (P41212 whole entry): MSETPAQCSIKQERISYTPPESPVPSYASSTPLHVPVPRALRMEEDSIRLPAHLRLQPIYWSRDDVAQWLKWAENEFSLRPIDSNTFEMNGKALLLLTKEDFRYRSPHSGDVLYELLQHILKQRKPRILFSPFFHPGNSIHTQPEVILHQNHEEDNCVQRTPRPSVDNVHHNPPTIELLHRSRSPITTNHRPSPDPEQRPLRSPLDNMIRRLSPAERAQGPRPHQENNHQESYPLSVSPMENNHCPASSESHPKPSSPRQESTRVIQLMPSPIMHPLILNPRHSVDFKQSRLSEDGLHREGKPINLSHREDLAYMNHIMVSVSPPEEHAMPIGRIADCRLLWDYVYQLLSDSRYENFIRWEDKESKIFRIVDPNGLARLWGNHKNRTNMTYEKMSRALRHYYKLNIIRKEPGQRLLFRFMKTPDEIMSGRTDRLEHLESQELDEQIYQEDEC
# Method in brief: as §1
Sequence,binding signal (FEV),binding signal (ETV5),binding signal (SPIC),binding signal (ELF4),binding signal (ELK4),binding signal (ETV2),binding signal (ELF3),binding signal (ETV1),binding signal (ERF),binding signal (ETV3L),binding signal (ETS2),binding signal (SPDEF),binding signal (ETV7),binding signal (ELF5),binding signal (ETV3),binding signal (ETV6)
GGTTTG,"1.12 fold enrichment (6-mer frequency, TF over GST control)","1.02 fold enrichment (6-mer frequency, TF over GST control)","1.27 fold enrichment (6-mer frequency, TF over GST control)","1.12 fold enrichment (6-mer frequency, TF over GST control)","1.26 fold enrichment (6-mer frequency, TF over GST control)","1.05 fold enrichment (6-mer frequency, TF over GST control)","1.09 fold enrichment (6-mer frequency, TF over GST control)","1.14 fold enrichment (6-mer frequency, TF over GST control)","1.26 fold enrichment (6-mer frequency, TF over GST control)","1.16 fold enrichment (6-mer frequency, TF over GST control)","1.15 fold enrichment (6-mer frequency, TF over GST control)","1.06 fold enrichment (6-mer frequency, TF over GST control)","1.11 fold enrichment (6-mer frequency, TF over GST control)","1.16 fold enrichment (6-mer frequency, TF over GST control)","1.25 fold enrichment (6-mer frequency, TF over GST control)","1.17 fold enrichment (6-mer frequency, TF over GST control)"
ACAACA,"1.2 fold enrichment (6-mer frequency, TF over GST control)","1.16 fold enrichment (6-mer frequency, TF over GST control)","1.13 fold enrichment (6-mer frequency, TF over GST control)","1.19 fold enrichment (6-mer frequency, TF over GST control)","1.14 fold enrichment (6-mer frequency, TF over GST control)","1.28 fold enrichment (6-mer frequency, TF over GST control)","1.32 fold enrichment (6-mer frequency, TF over GST control)","1.23 fold enrichment (6-mer frequency, TF over GST control)","1.31 fold enrichment (6-mer frequency, TF over GST control)","1.17 fold enrichment (6-mer frequency, TF over GST control)","1.18 fold enrichment (6-mer frequency, TF over GST control)","1.19 fold enrichment (6-mer frequency, TF over GST control)","1.23 fold enrichment (6-mer frequency, TF over GST control)","1.22 fold enrichment (6-mer frequency, TF over GST control)","1.27 fold enrichment (6-mer frequency, TF over GST control)","1.29 fold enrichment (6-mer frequency, TF over GST control)"
CCGGGT,"1.02 fold enrichment (6-mer frequency, TF over GST control)","1.26 fold enrichment (6-mer frequency, TF over GST control)","1.19 fold enrichment (6-mer frequency, TF over GST control)","1.15 fold enrichment (6-mer frequency, TF over GST control)","1.09 fold enrichment (6-mer frequency, TF over GST control)","1.15 fold enrichment (6-mer frequency, TF over GST control)","1.12 fold enrichment (6-mer frequency, TF over GST control)","1.17 fold enrichment (6-mer frequency, TF over GST control)","1.1 fold enrichment (6-mer frequency, TF over GST control)","1.04 fold enrichment (6-mer frequency, TF over GST control)","1.24 fold enrichment (6-mer frequency, TF over GST control)","1.79 fold enrichment (6-mer frequency, TF over GST control)","1.13 fold enrichment (6-mer frequency, TF over GST control)","1.55 fold enrichment (6-mer frequency, TF over GST control)","1.21 fold enrichment (6-mer frequency, TF over GST control)","1.21 fold enrichment (6-mer frequency, TF over GST control)"
